18 molecules from PubChem BioAssay (NCATS) can be followed below.

Inconclusive results are not listed. The source made the active and inactive calls. The call rests on the fitted dose curve; in most records, active means well fitted curve in the direction sought with a large enough effect; inconclusive means small, poorly fitted or top-dose-only effect, or another doubt; inactive means no such curve, though single readings can be large; an effect the other way counts as inactive or inconclusive. Starred links: 1 amine or outer side, 2 acyl side, 3 side chain; linkers in the order of their positions; H or OH if unused. Positions of bridges follow the written chain, without caps; N, C: chain ends. Non-standard residues stand in square brackets, D forms with d. Residues, ends and D or L forms follow the SMILES beside them. Chains are numbered I, II in the order given. Actinocin(9to1) = Cc1c2oc3c(C)ccc(C(=O)[*:1])c3nc-2c(C(=O)[*:2])c(N)c1=O; NMeV = CN[CH](C(=O)O)C(C)C; Sar = CNCC(=O)O

One assay has as its system MCC-13. The assay is described as follows: qHTS assay to identify novel small-molecules to repurpose for Merkel cell carcinoma treatment (AID 1296009). Further: nearly all actives have a fitted effect of over 60% in size. Further: potency means the concentration at half of the fitted maximal effect. The following applies: MCC and control cell lines, CellTiter-Glo viability, 72 h; series mostly up to 46 µM. Summed up:
(§1)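 Cells were incubated with compound for 72 hr at 37 degree celsius before CellTiter-Glo addition. Luminescence was normalized with no-cell wells as full cytotoxicity and DMSO as baseline.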
(qHTS replaces the single test concentration by a dilution series.)

The next assay has as its system MCC-26. The description is as above. The following applies: MCC and control cell lines, CellTiter-Glo viability, 72 h; series mostly up to 46 µM. Summed up:
as §1
A general note: ATP-based viability assays read luminescence as a measure of living cells.

For another assay, the system named is MKL-1. The assay is described as above. Conditions: MCC and control cell lines, CellTiter-Glo viability, 72 h; series mostly up to 46 µM. A digest of the protocol:
as §1

The test system of the next assay is MKL-2. Described as above. Conditions: MCC and control cell lines, CellTiter-Glo viability, 72 h; series mostly up to 46 µM. A digest of the protocol: as §1
A further assay deals with UISO. The description is as above. The following applies: MCC and control cell lines, CellTiter-Glo viability, 72 h; series mostly up to 46 µM. A digest of the protocol: as §1
For a further assay, the system named is WaGa. Described as above. The following applies: MCC and control cell lines, CellTiter-Glo viability, 72 h; series mostly up to 46 µM. A digest of the protocol:
as §1

A further assay concerns C33A. The assay is described as follows: Primary qHTS to identify gynecologic anti-cancer compounds using libraries of approved drugs and bioactive compounds (AID 1345084). Further: nearly all actives have a fitted effect of over 55% in size. The following applies: Gynecologic cancer cell panel viability, ATPlite luminescence, 48 h; series mostly up to 57.5 µM. A digest of the protocol:
(§2)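 Cytotoxicity screen measuring ATP content by luciferase luminescence. Each compound is applied at five concentrations for 48 h at 37 C with 5% CO2.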

The next assay deals with CASKI. The assay is described as above. Conditions: Gynecologic cancer cell panel viability, ATPlite luminescence, 48 h; series mostly up to 57.5 µM. Summed up: as §2
In another assay the test system is Es-2. Described as above. Conditions: Gynecologic cancer cell panel viability, ATPlite luminescence, 48 h; series mostly up to 57.5 µM. A digest of the protocol:
as §2

In another assay the test system is HeLa. The assay is described as above. Conditions: Gynecologic cancer cell panel viability, ATPlite luminescence, 48 h; series mostly up to 57.5 µM. Summed up: as §2
The next assay relates to Hek293T. The assay is described as above. Conditions: Gynecologic cancer cell panel viability, ATPlite luminescence, 48 h, control line for the selectivity index; series mostly up to 57.5 µM. A digest of the protocol: as §2
In another assay the test system is JEG-3. Described as above. The following applies: Gynecologic cancer cell panel viability, ATPlite luminescence, 48 h; series mostly up to 57.5 µM. A digest of the protocol:
as §2

The next assay has as its system OV90. The description is as above. Conditions: Gynecologic cancer cell panel viability, ATPlite luminescence, 48 h; series mostly up to 57.5 µM. A digest of the protocol:
as §2

A further assay concerns PA-1. Described as above. The following applies: Gynecologic cancer cell panel viability, ATPlite luminescence, 48 h; series mostly up to 57.5 µM. Summed up:
as §2

The test system of the next assay is SKOV3. The description is as above. The following applies: Gynecologic cancer cell panel viability, ATPlite luminescence, 48 h; series mostly up to 57.5 µM. A digest of the protocol: as §2
For another assay, the system named is Tov-21-G. The assay is described as above. Conditions: Gynecologic cancer cell panel viability, ATPlite luminescence, 48 h; series mostly up to 57.5 µM. A digest of the protocol: as §2
The subject of the next assay is Tov112D. The description is as above. The following applies: Gynecologic cancer cell panel viability, ATPlite luminescence, 48 h; series mostly up to 57.5 µM. Summed up: as §2

For the molecule `OCC(O)C(O)C(O)CO` (stereo unspecified), the Potency entry with MCC-13, in the assay on MCC-26, with MKL-1, with MKL-2, in the assay on UISO and in the assay on WaGa was “inactive” in each case.

Turning to `CN[C@H](CC(C)C)C(=O)N[C@H]1C(=O)N[C@@H](CC(N)=O)C(=O)N[C@@H]2C(=O)N[C@H]3C(=O)N[C@H](C(=O)N[C@H](C(=O)O)c4cc(O)cc(O)c4-c4cc3ccc4O)[C@H](O)c3ccc(c(Cl)c3)Oc3cc2cc(c3O[C@@H]2O[C@H](CO)[C@@H](O)[C@H](O)[C@@H]2O[C@H]2C[C@](C)(N)[C@H](O)[C@H](C)O2)Oc2ccc(cc2Cl)[C@H]1O`, the Potency result with MCC-13, in the assay on MCC-26, with MKL-1, in the assay with MKL-2, in the assay with UISO and in the assay with WaGa was “inactive” in each case.

With `Nc1ccn(C2CO[C@H](CO)O2)c(=O)n1` (stereo partly specified), the Potency entry with MCC-13, with MCC-26, with MKL-1, in the assay with MKL-2, with UISO and with WaGa was “inactive” in each case. In addition, the Potency entry with C33A, in the assay on CASKI, with Es-2, with HeLa, in the assay with Hek293T and in the assay with JEG-3 was “inactive” each time. For the same molecule, the Potency entry in the assay with OV90, in the assay on PA-1, in the assay on SKOV3, in the assay on Tov-21-G and with Tov112D was “inactive” throughout.

Regarding `c1ccc(CNc2nc(NCc3ccccc3)c3ccccc3n2)cc1`, the Potency entry with MCC-13, in the assay with MCC-26, with MKL-1, in the assay with UISO and with WaGa was “inactive” throughout. Moreover, in the assay with MKL-2, the Potency is 18.7 µM (active).

`C[C@H](NCc1ccc2c(c1)nc(NC(=O)c1ccc(-c3cn[nH]c3)s1)n2CCc1ccccc1)C(C)(C)C`: the Potency with MCC-13 is 10.5 µM (active); with MCC-26 it was 10.5 µM (active); in the assay with MKL-1, 2.35 µM (active); in the assay with MKL-2, 5.9 µM (active); in the assay on UISO, 6.62 µM (active); in the assay on WaGa, 4.69 µM (active).

`COc1ccnc2[nH]cc(C(=O)C(=O)N3CCN(C(=O)c4ccccc4)C[C@@H]3C)c12`: the Potency result in the assay on MCC-13, in the assay on MCC-26, in the assay on MKL-1, in the assay with MKL-2, with UISO and with WaGa was “inactive” in each case.

Consider `Cc1c2oc3c(C)ccc(C(=O)NC4C(=O)NC(C(C)C)C(=O)N5CCCC5C(=O)N(C)CC(=O)N(C)C(C(C)C)C(=O)OC4C)c3nc-2c(C(=O)NC2C(=O)NC(C(C)C)C(=O)N3CCCC3C(=O)N(C)CC(=O)N(C)C(C(C)C)C(=O)OC2C)c(N)c1=O` (stereo unspecified) (I: TVP[Sar][NMeV] / II: TVP[Sar][NMeV]; ester I:1-I:C, II:1-II:C; linker I:N-II:N via Actinocin(9to1); configuration not given here), for which the Potency entry in the assay with MCC-13, in the assay with MCC-26, in the assay with MKL-1, with MKL-2, with UISO and in the assay with WaGa was “inactive” throughout.

For the molecule `C=C1CCC2[C@](C)(CO)C(O)CC[C@]2(C)C1CC=C1C(=O)OCC1O` (stereo partly specified), the Potency result in the assay on MCC-13, in the assay with MCC-26, in the assay on MKL-1, in the assay on MKL-2, with UISO and with WaGa was “inactive” in each case.

As for `CC1(C)O[C@@H]2C[C@H]3[C@@H]4CCC5=CC(=O)C=C[C@]5(C)[C@@H]4[C@@H](O)C[C@]3(C)[C@]2(C(=O)CO)O1`, the Potency result with MCC-13, in the assay with MCC-26, in the assay with MKL-1, with MKL-2, with UISO and in the assay with WaGa was “inactive” each time. Moreover, the Potency result in the assay on C33A, with CASKI, in the assay on Es-2, with HeLa, in the assay with Hek293T and in the assay with JEG-3 was “inactive” each time. For the same molecule, the Potency result in the assay on OV90, in the assay on PA-1, with SKOV3, with Tov-21-G and in the assay on Tov112D was “inactive” in each case.

Turning to `CN(C)CC[C@H](c1ccc(Cl)cc1)c1ccccn1`, the Potency result with MCC-13, in the assay with MCC-26, in the assay with MKL-1, with MKL-2, in the assay on UISO and in the assay on WaGa was “inactive” throughout.

In the case of `CON=C(C(=O)N[C@@H]1C(=O)N2C(C(=O)O)=C(Cn3ccc(=N)n3CCO)CS[C@H]12)c1csc(N)n1`, the Potency result in the assay with MCC-13, in the assay on MCC-26, in the assay on MKL-1, in the assay on MKL-2, in the assay with UISO and in the assay with WaGa was “inactive” in each case.

In the case of `CC(=O)N[C@H]1[C@@H]([C@H](O)[C@H](O)CO)OC(C(=O)O)=C[C@@H]1N=C(N)N`, the Potency result in the assay with MCC-13, in the assay with MCC-26, with MKL-1, with MKL-2, in the assay on UISO and in the assay with WaGa was “inactive” each time.

For `CC(=O)OCC(=O)[C@@]12N=C(C)O[C@H]1C[C@H]1[C@@H]3CCC4=CC(=O)C=C[C@]4(C)[C@@H]3[C@@H](O)C[C@@]12C`, the Potency entry with MCC-13, in the assay on MCC-26, in the assay on MKL-1, with MKL-2, in the assay with UISO and in the assay with WaGa was “inactive” each time.

As to `CC(=O)N1CCN(c2ccc(OCc3nn(C)c(C)c3-c3cccc4c(CCCOc5cccc6ccccc56)c(C(=O)O)n(Cc5cccnc5)c34)cc2)CC1`, the Potency entry with MCC-13 is “inactive”. Further, the Potency with MCC-26 is 16.6 µM (active); in the assay with MKL-1, 3.32 µM (active); with MKL-2, 0.296 µM (active); in the assay with UISO, 1.18 µM (active); in the assay with WaGa it was 0.0833 µM (active).

Regarding `Cn1cc(C[C@@H](N)C(=O)O)c2ccccc21`, the Potency entry in the assay with MCC-13, with MCC-26, in the assay on MKL-1, in the assay on MKL-2, in the assay on UISO and in the assay with WaGa was “inactive” in each case.

In the case of `c1cc(CN2CCCNCCNCCCNCC2)ccc1CN1CCCNCCNCCCNCC1`, the Potency entry with MCC-13, in the assay on MCC-26, in the assay on MKL-1, in the assay on MKL-2, with UISO and with WaGa was “inactive” throughout.

On to `C[N+]1(C)[C@@H]2C[C@@H](OC(=O)C(O)(c3cccs3)c3cccs3)C[C@H]1[C@@H]1O[C@@H]12`, for which the Potency result in the assay on MCC-13, in the assay with MCC-26, with MKL-1, with MKL-2, in the assay with UISO and in the assay with WaGa was “inactive” in each case. Moreover, the Potency entry with C33A, in the assay on CASKI, in the assay with Es-2, in the assay with HeLa, with Hek293T and with JEG-3 was “inactive” in each case. Also, the Potency entry in the assay on OV90, in the assay with PA-1, with SKOV3, with Tov-21-G and in the assay on Tov112D was “inactive” each time.

In the case of `CC[C@H](CC[C@@H](C)[C@H]1CC[C@H]2[C@@H]3CC=C4C[C@@H](O)CC[C@]4(C)[C@@H]3CC[C@]12C)C(C)C`, the Potency result with MCC-13, with MCC-26, in the assay on MKL-1, in the assay on MKL-2, with UISO and in the assay on WaGa was “inactive” throughout.
